Consider 86 sequences from the supplement of paper PMC3334620.

In all, about 33,000 sequences were measured (“E-score (-0.5 to 0.5)”: median about -0.011, highest 2% from about 0.28 on). Only a selection was taken, and the highest values are over-represented in it overall.

The assay addresses T1, Gcr1 (UniProt P07261).
T1 sequence: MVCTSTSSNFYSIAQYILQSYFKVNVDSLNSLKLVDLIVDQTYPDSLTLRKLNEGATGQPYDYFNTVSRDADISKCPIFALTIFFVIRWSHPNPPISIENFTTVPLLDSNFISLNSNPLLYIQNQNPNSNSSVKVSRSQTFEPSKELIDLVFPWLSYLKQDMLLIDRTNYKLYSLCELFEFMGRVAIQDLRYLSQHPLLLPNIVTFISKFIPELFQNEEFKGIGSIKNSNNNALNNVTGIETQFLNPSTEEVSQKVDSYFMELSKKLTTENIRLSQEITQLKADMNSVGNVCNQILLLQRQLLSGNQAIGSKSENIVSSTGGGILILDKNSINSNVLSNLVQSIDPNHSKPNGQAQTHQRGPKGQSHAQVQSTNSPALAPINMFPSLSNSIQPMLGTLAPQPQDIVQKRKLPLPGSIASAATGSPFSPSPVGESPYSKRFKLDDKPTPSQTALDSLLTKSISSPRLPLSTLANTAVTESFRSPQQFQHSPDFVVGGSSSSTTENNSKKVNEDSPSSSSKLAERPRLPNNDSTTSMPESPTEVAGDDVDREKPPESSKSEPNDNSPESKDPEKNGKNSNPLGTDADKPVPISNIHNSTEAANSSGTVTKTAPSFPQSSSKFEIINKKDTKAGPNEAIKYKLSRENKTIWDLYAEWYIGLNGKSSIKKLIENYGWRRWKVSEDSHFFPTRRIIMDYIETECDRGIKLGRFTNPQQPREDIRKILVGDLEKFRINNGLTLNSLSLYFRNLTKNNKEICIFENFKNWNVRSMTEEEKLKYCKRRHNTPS
In words: PBM E-score (8-mer binding enrichment) (E-score (-0.5 to 0.5)); higher = stronger / more preferred TF binding. As to conditions: protein concentration: 100 nM; construct: GST-full length. The method, then: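 Universal 'all 10-mer' protein binding microarrays (Agilent AMADID 015681) probed with GST-tagged S. cerevisiae TFs (full-length or DBD) made by in vitro transcription/translation (PURExpress), about 100-200 nM. Bound TF was detected with fluorescent anti-GST. Each ungapped 8-mer (which stands for itself and its reverse complement) is scored by the PBM enrichment score (E-score), a modified Wilcoxon-Mann-Whitney statistic from -0.5 to +0.5, computed with the Universal PBM Analysis Suite. Scale: above 0.35 generally sequence-specific binding.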
Regarding CGCAGCGA, the “PBM E-score” value turned out to be 0.22.

With CATTCCAC, the “PBM E-score” value was 0.0952. For CCGGCTTA, the “PBM E-score” value was found to be -0.0254. For the sequence CAGGATCG, the “PBM E-score” value was 0.154.

AACTAGGC: the “PBM E-score” value was 0.122. For GGCTACTA the value was 0.219; for ACGGGAAT, 0.111. In the case of CAGAGGAA, the “PBM E-score” value was 0.0251.

As to CGTTCATA, the “PBM E-score” value was -0.0211. With GGTGGGAA, the “PBM E-score” value turned out to be 0.0991. Take CGAACACC: the “PBM E-score” value was -0.135.

As for AGATGAGC, the “PBM E-score” value was determined as -0.102. GAAGCCGA: the “PBM E-score” value is 0.401. Turning to CTTCCTAC, the “PBM E-score” value was 0.18.

Regarding AGTCTGCA, the “PBM E-score” value worked out at -0.179. Consider AGCTTCGC, for which the “PBM E-score” value is 0.173. For AGCATCCA, the “PBM E-score” value was 0.457.

Turning to CATCACGG, the “PBM E-score” value is -0.01. TCACCCAA: the “PBM E-score” value amounted to -0.00294. With TGCACCCA, the “PBM E-score” value turned out to be 0.151. Turning to CAGAATCC, the “PBM E-score” value was 0.161. GGAACCAC: the “PBM E-score” value turned out to be 0.284.

For the sequence GGATCAAC, the “PBM E-score” value was found to be -0.00409. In the case of AATTGTTA, the “PBM E-score” value is 0.116. Take AGGCGCCC: the “PBM E-score” value is 0.384. Consider CAGTGGGC, for which the “PBM E-score” value was -0.0102. For CCATATCG the value was 0.05. With CCCCGTCG, the “PBM E-score” value is 0.00224. The same measure for ACCGGACG: 0.32; for CTCAATAC: -0.00463. As for CCTTCGTA, the “PBM E-score” value was 0.00994. In the case of GGCTGCTA, the “PBM E-score” value is 0.318. In the case of TCATCTAA, the “PBM E-score” value worked out at -0.0664. With AAAGGACG, the “PBM E-score” value was 0.025. As to AAAGTGGT, the “PBM E-score” value stood at 0.167.

As for ATTCCAAC, the “PBM E-score” value was 0.221. In the case of CGCTTCCG, the “PBM E-score” value turned out to be 0.291.

For the sequence CCATCCCC, the “PBM E-score” value was 0.0989. Turning to TCTCAAAA, the “PBM E-score” value is 0.137. Turning to GAACGACC, the “PBM E-score” value was -0.165. CGGATGCA: the “PBM E-score” value stood at 0.0929. As for ACGATCCT, the “PBM E-score” value was -0.0105. In the case of TCCAAAAA, the “PBM E-score” value is 0.253. For CGGGCTGA, the “PBM E-score” value was -0.241.

As for ACGACGCG, the “PBM E-score” value was 0.0493.

Regarding GAATTTCC, the “PBM E-score” value is 0.082. Take CAGCCATA: the “PBM E-score” value was 0.022. As to ATCCGACA, the “PBM E-score” value is -0.019.

In the case of GAGAAGCC, the “PBM E-score” value came out at 0.395. In the case of GCGATCAC, the “PBM E-score” value is -0.0279.

ATAGTGGA: the “PBM E-score” value is 0.376. As for GCCACTAA, the “PBM E-score” value amounted to 0.366. Take CAATCGGG: the “PBM E-score” value came to 0.0633.

With ACTGTGCT, the “PBM E-score” value turned out to be -0.231. Regarding AGCAACCG, the “PBM E-score” value was 0.0554. GCTTTCTA: the “PBM E-score” value was -0.196. For the sequence CGGGCATA, the “PBM E-score” value was -0.232. In the case of AAATGGGA, the “PBM E-score” value was 0.194. For CATTCCTA the value was -0.0304. In the case of ATTAGACA, the “PBM E-score” value was 0.0379. The same measure for GGCGCCAC: 0.253.

TATTGGAA: the “PBM E-score” value was determined as 0.288. CGAGCTTA: the “PBM E-score” value is -0.185.

For the sequence CGGGTATC, the “PBM E-score” value turned out to be 0.131.

For AAAGTAAT, the “PBM E-score” value was 0.154. ATACGCAT: the “PBM E-score” value was 0.23. The same measure for GTTAAAAC: -0.0162.

Take CAAGCTGC: the “PBM E-score” value is 0.149. Consider CGGAAGTC, for which the “PBM E-score” value was -0.00248.

On to AACATGTG, for which the “PBM E-score” value is 0.141. For the sequence GGAGCCAC, the “PBM E-score” value turned out to be 0.289. With GGTCGAGA, the “PBM E-score” value was found to be -0.0372. For AGCGCCGA, the “PBM E-score” value is 0.0415.

On to AATAGTGG, for which the “PBM E-score” value worked out at 0.425. Turning to CACGCCCA, the “PBM E-score” value came to -0.107. As for AATGGCGC, the “PBM E-score” value came out at 0.253. As to CGAAACAC, the “PBM E-score” value was 0.13. The same measure for AACGTCTT: 0.158. For ATACGTAA the value was 0.053; for CCCAGCTA, -0.0278. As for GCTCGACC, the “PBM E-score” value was 0.00687. With ATATACTA, the “PBM E-score” value was 0.174. CATTGGAA: the “PBM E-score” value stood at 0.106.

ACACGAAT: the “PBM E-score” value is 0.319. For the sequence AGAAAACC, the “PBM E-score” value is -0.0435. GTATCCCA: the “PBM E-score” value was determined as 0.339.
